PubChem BioAssay

target: 6-phosphogluconate dehydrogenase, decarboxylating (Homo sapiens) (UniProt P52209); test: inhibition of human phosphogluconate dehydrogenase – biochemical, recombinant enzyme, NADPH absorbance, primary screen (AID 1159550); settings: recombinant 6PGD, NADPH absorbance 341 nm; at 10 µM; active compounds read high
Sequence (P52209 whole entry, looked up): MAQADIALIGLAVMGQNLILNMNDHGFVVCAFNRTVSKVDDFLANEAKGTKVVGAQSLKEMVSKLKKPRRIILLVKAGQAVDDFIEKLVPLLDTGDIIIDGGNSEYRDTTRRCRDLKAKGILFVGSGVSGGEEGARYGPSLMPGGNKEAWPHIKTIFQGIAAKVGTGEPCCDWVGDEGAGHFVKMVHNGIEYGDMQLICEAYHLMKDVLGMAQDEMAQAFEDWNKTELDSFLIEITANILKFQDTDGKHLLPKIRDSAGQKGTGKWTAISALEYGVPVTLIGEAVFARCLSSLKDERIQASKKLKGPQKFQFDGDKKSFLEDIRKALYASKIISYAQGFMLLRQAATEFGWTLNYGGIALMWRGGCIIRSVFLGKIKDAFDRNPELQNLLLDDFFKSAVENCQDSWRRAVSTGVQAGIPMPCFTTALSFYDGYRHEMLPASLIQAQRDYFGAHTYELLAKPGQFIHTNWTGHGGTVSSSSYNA

inhibition, inactive:
COc1c(-c2ccccc2)oc2c(OC)cccc2c1=O -9.55%
CC(=O)OCC(=O)[C@@]1(O)CC[C@H]2[C@@H]3CC[C@@H]4C[C@H](OC(C)=O)CC[C@]4(C)[C@H]3C(=O)C[C@@]21C 4.42%
C=CCCCCCCCCCCC/C=C/C(O)COC(C)=O (stereo unspecified) -11.7%
O[n+]1ccccc1[S-].O[n+]1ccccc1[S-].[Zn] 12.7%
CC1OC(OC2C(O)COC(OC3C(C)OC(OC4C(OC(=O)C56CCC(C)(C)CC5C5=CCC7C8(C)CCC(OC9OC(CO)C(O)C(O)C9O)C(C)(C)C8CCC7(C)C5(C)CC6O)OCC(O)C4O)C(O)C3O)C2O)C(O)C(O)C1O (stereo unspecified) -33.1%
COc1ccc2c(c1)OC/C(=C/c1ccc(O)c(O)c1)C2=O 2.37%
CC1(C)C=Cc2c(cc3occ(-c4ccc5c(c4)OCO5)c(=O)c3c2O)O1 -4.68%
CCCc1occc(=O)c1/C=C/O -1.45%
COC(=O)C[C@H]1C(C)(C)C2(Cl)O[C@@]34CC2C(=O)[C@]1(C)C3CC[C@]1(C)C4=CC(=O)O[C@H]1c1ccoc1 (stereo partly specified) 6.04%
C=C1C(=O)OC2C[C@]3(C)[C@H](C(C)=CC[C@@H]3O)[C@@H](O)C12 (stereo partly specified) 18.1%
CO[C@H]1/C=C/O[C@@]2(C)Oc3c(C)c(O)c4c(O)c(c(/C=N/N5CCN(C)CC5)c(O)c4c3C2=O)NC(=O)/C(C)=C/C=C/[C@H](C)[C@H](O)[C@@H](C)[C@@H](O)[C@@H](C)[C@H](OC(C)=O)[C@@H]1C 18.2%
